PubChem BioAssay AID589 (National Center for Advancing Translational Sciences (NCATS), 2007)
The campaign covered roughly 59,000 compounds. About 6,200 (11%) were called active. About 9% were inconclusive and are not listed. Cut-off read from the data, not from the text of the source: active = max dye-equivalent concentration above about 10 nM; inconclusive = mostly about 1.1 nM to 9.6 nM; inactive = weaker than that. Shown is part of a subset that was picked to be rich in actives.

experiment: qHTS Assay for Spectroscopic Profiling in 4-MU Spectral Region; details: compound autofluorescence, 340/450 nm, 4-MU equivalents; active compounds read high
Method in brief: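 Intrinsic fluorescence at 340/450 nm (ex/em) was read after 15 min at room temperature in pH 8.0, 100 mM Tris. Each compound concentration expressed as 4-MU-equivalent concentration from a six-point 4-MU standard series on each plate.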

| Structure (SMILES) | max dye-equivalent concentration |
| --- | --- |
| O=C(CSc1nnc(-c2ccco2)o1)NCC(=O)c1ccccc1 | inactive |
| CCc1nc(N2CCN(c3nc(C)cc(C)n3)CC2)c2oc3ccccc3c2n1 | inactive |
| COc1ccc(NC(=O)c2c(C)oc3c2CCCC3)cc1 | inactive |
| COc1ccc(OC)c(NC(=O)CSc2nc3cccnc3n2C)c1 | inactive |
| CCc1nnc(NC(=O)c2nc3nccc(C)n3n2)s1 | inactive |
| CCCCCN(C(=O)NC(=O)Nc1ccccc1OC)S(C)(=O)=O | inactive |
| O=C(O)c1nn(-c2ccc(Cl)cc2)c2c1C(=O)c1ccccc1C2=O | inactive |
| CN(C)c1nc2n(c(=O)n1)CCO2 | inactive |
| CCN(CCCCOC(=O)c1ccc(OC)c(OC)c1)C(C)Cc1ccc(OC)cc1 (stereo not drawn) | inactive |
| Cc1nc2cnc(N3CCNCC3)nc2n(CCc2ccccc2)c1=O | 49 nM (active) |
| Cc1cc(NC(=O)CN2CCC(O)(c3cccc(F)c3)CC2)no1 | inactive |
| COc1ccc(OCC(=O)OCCN(C)C)cc1 | inactive |
| CCc1ccccc1NC1c2ccccc2C(=O)N1c1cccnc1 (stereo not drawn) | inactive |
| CCCC(=O)N(CCc1ccccc1)Cc1nc2ccccc2c(=O)[nH]1 | inactive |
| CC(C(=O)N1CCOCC1)N1c2cccc3cccc(c23)S1(=O)=O (stereo not drawn) | 74 nM (active) |
| COc1ccc(CNC2CCCCC2)cc1 | inactive |
| Cc1ccc(S(=O)(=O)N2CCC(C(=O)N[C@@H](C)C(=O)NCCc3ccccc3)CC2)cc1 | inactive |
| COc1ccccc1N1CCN(Cc2nnnn2CCc2ccccc2)CC1 | inactive |
| COCCn1c(-c2ccc(OC)c(OC)c2)nc2ccccc21 | inactive |
| COc1ccc(S(=O)(=O)N2CCOCC2)cc1C(=O)Nc1nc2ccccc2s1 | 35 nM (active) |
| O=C(CNS(=O)(=O)c1ccc(Br)s1)NCc1ccc2c(c1)OCO2 | inactive |
| CC1(C)Cc2c(sc3nc4n(c(=N)c23)CCCCC4)CO1 | inactive |

| Structure (SMILES) | max dye-equivalent concentration |
| --- | --- |
| Cc1cccc(NC(=O)CSc2nnc(CCCCCNC(=O)OC(C)(C)C)o2)c1C | inactive |
| O=C(CS(=O)(=O)Cc1ccccc1)NCC1CCCO1 (stereo not drawn) | inactive |
| O=c1cc(CSc2ccc(Cl)cc2)nc(N2CCOCC2)[nH]1 | inactive |
| CCSc1nc(=S)n(CC)c(C)c1C(C)=O | inactive |
| O=C(Nc1ccc(NC(=O)c2cccs2)cn1)c1ccco1 | inactive |
| O=C(Nc1cnn(Cc2ccc(Cl)cc2)c1)C1CCCC1 | inactive |
| COc1cccc(Oc2ccc(N)cc2)c1 | inactive |
| O=C(c1cc(C(F)(F)F)cc(C(F)(F)F)c1)N1CCC2(CCCN(Cc3ccncc3)C2)CC1 | inactive |
| CNC(=O)NCCN1CCCC1=O | inactive |
| CCN(CC(=O)Nc1ccc2c(c1)OCCO2)Cc1cc(=O)oc2cc(C)c(C)cc12 | inactive |
| NS(=O)(=O)c1cc2c(cc1Cl)NC(C(Cl)Cl)NS2(=O)=O (stereo not drawn) | 6500 nM (active) |
| CCCOC(=O)C1=C(C)NC2=C(C(=O)C(C(=O)OC)C(C)C2)C1c1ccc(N(C)C)cc1 (stereo not drawn) | 23 nM (active) |
| CCOC(=O)c1oc2ccccc2c1NC(=O)c1cccs1 | 18 nM (active) |
| O=C(c1ccco1)N1CCN(C(=O)c2ccc(COc3ccc(F)cc3)o2)CC1 | inactive |
| CC(C[N+](C)(C)C)OC(N)=O (stereo not drawn) | inactive |
| CCn1c(CSc2ncccn2)nnc1SCC(=O)N1c2ccccc2CC1C (stereo not drawn) | inactive |
| CCN(CC)S(=O)(=O)c1ccc2nc(COC(=O)c3n[nH]c4ccccc34)[nH]c2c1 | inactive |
| CC(C)OC(=O)c1cc(NC(=O)C2C3CCC(O3)C2C(=O)O)cc(C(=O)OC(C)C)c1 (stereo not drawn) | 14 nM (active) |
| CC(=O)c1cc(-c2ccccc2)[nH]c1N1CCCC1 | inactive |
| Cc1cc(C)nc(SCc2nnc(SCC(=O)OC3CCCCC3)o2)n1 | inactive |
| Cc1ccccc1C(OCC(O)CN1CCCCC1CCO)c1ccccc1 (stereo not drawn) | inactive |
| CC(=O)c1sc2nc(SCC(=O)N3CCCCC3)[nH]c(=O)c2c1C | inactive |

| Structure (SMILES) | max dye-equivalent concentration |
| --- | --- |
| COC(=O)c1ccc2c(c1)S(=O)(=O)NC(=NCCCN1CCOCC1)S2 | inactive |
| COc1ccc(-n2c(SCC(=O)NCc3cccs3)nnc2-c2ccoc2C)cc1 | 23 nM (active) |
| O=C(CSc1nnc(-c2ccccn2)n1-c1ccccc1)Nc1ccc2c(c1)OCO2 | inactive |
| COc1ccc(CCN(Cc2cc3cccc(C)c3[nH]c2=O)C(=O)N2CCCC2)cc1OC | inactive |
| Cc1ccc(-c2c3c(=O)n(C)c(=O)n(C)c3cn2-n2cnnc2)cc1 | inactive |
| CN1CCN(c2ncncc2-c2ccc(C(=O)N(C)C)cc2)CC1 | inactive |
| O=C(Nc1ccncc1)c1c(F)cccc1F | inactive |
| COCCn1c(=O)c(CCc2ccccc2)nc2cncnc21 | 83 nM (active) |
| Cc1ccc(-c2c3c(=O)n(C)c(=O)n(C)c3cn2-c2ccccc2O)cc1 | inactive |
| CC(=O)N(Cc1cccs1)C1CCOC(C)(C)C1 (stereo not drawn) | inactive |
| Cc1cc(N2C(=O)c3ccc(C(=O)NCc4ccccc4)cc3C2=O)no1 | inactive |
| CN(CCC#N)c1ncnc2scc(-c3ccccc3)c12 | inactive |
| CC1=C(C(=O)Nc2ccccc2)C(c2cccs2)C(C#N)=C(SCC#N)N1 (stereo not drawn) | inactive |
| CC(Sc1nncn1C)C(=O)Nc1ccccc1-c1ccccc1 (stereo not drawn) | inactive |
| N#Cc1c(NC(=O)CSc2nc3ccccc3c(=O)n2Cc2ccco2)sc2c1CCCC2 | inactive |
| O=C(Oc1ccc2c(c1)CN(Cc1ccccc1)CO2)c1ccccc1 | inactive |
| O=C(NCc1cccs1)C1CCN(S(=O)(=O)c2ccc3c(c2)OCCO3)CC1 | inactive |
| CCC12CN3CC(CC)(CN(C1)C31C(=O)N(C)c3ccc(C)cc31)C2=O (stereo not drawn) | inactive |
| Cc1csc(NC(=O)CN2CCCCCC2)n1 | inactive |
| O=C(c1csnn1)N1CCC[C@@]2(CCN(Cc3nccs3)C2)C1 | inactive |
| O=c1c2[nH]c3ccc(Cl)cc3c2ncn1Cc1ccccn1 | inactive |
| O=C(CSc1nc2ccccc2o1)N1CCN(c2ccccc2)CC1 | inactive |

| Structure (SMILES) | max dye-equivalent concentration |
| --- | --- |
| O=C1CCCc2c1[nH]c1ccc(Br)cc21 | inactive |
| CN1CCc2c(sc3c2c(NCc2ccco2)nc2nnnn23)C1 | 380 nM (active) |
| CCC(=O)c1ccc(OCC(O)CN2CC(C)OC(C)C2)cc1 (stereo not drawn) | inactive |
| COc1ccc(C2C(C(=O)Nc3ccccc3OC)=C(C)Nc3nnnn32)c(OC)c1 (stereo not drawn) | inactive |
| Cn1cc(-c2nc3cncnc3n(-c3ccccc3)c2=O)c2ccccc21 | inactive |
| CCOC(=O)c1ccc(N2C(=O)CC(Sc3nc(O)c(CC)c(=O)[nH]3)C2=O)cc1 (stereo not drawn) | inactive |
| Cc1ccccc1CSc1nnc(-c2ccccn2)n1N | inactive |
| CCOC(=O)c1ccc(NC(=O)CS(=O)(=O)c2cn(CC)c3ccccc23)cc1 | inactive |
| CCc1cc(Br)ccc1NC(=O)C1CCCO1 (stereo not drawn) | inactive |
| CSCC[C@H](NC(=O)NCc1cccs1)C(=O)O | inactive |
| COc1ccc(-c2c3c(=O)n(C)c(=O)n(C)c3cn2NC(C)=O)cc1 | 2200 nM (active) |
| CC(=O)C1=C(O)C(=O)N(c2ccc(S(N)(=O)=O)cc2)C1c1ccccc1F (stereo not drawn) | 21 nM (active) |
| COc1cc(OC)c(C(=O)NC2CC(C)(C)NC(C)(C)C2)cc1OC | inactive |
| Cc1cc(OCC(=O)O)c(Cl)cc1Cl | inactive |
| O=C(CN1CCN(c2nc(-c3ccccc3)cs2)CC1)NCc1ccc2c(c1)OCO2 | inactive |
| COc1ccccc1CNc1ncnc2ccc(-c3c(C)noc3C)cc12 | inactive |
| O=C(O)C1CCCN1S(=O)(=O)c1ccc2c(c1)CCC2 (stereo not drawn) | inactive |
| COc1ccc(CCn2nnnc2C(c2ccccc2)N2CCN(C)CC2)cc1OC (stereo not drawn) | inactive |
| CC1(CCC(=O)OC2CCCCC2)OCCO1 | inactive |
| COC(=O)[C@@H](NC(=O)NCc1cccc(OC)c1)C(C)C | inactive |
| CCn1nc(C(=O)OCC(=O)N2c3ccccc3CC2C)c2ccccc2c1=O (stereo not drawn) | inactive |
| CCOC(=O)c1sc(NC(=O)CSc2nnc(-c3ccco3)o2)c(C(=O)OCC)c1C | inactive |

| Structure (SMILES) | max dye-equivalent concentration |
| --- | --- |
| C=CCSC1=C(C#N)C(c2cc(Br)c(O)c(OC)c2)CC(=O)N1 (stereo not drawn) | inactive |
| Cc1c(NC(=O)c2cccnc2)c(=O)n(-c2ccccc2)n1C | inactive |
| Cn1c(=O)c(-c2ccccc2)nc2cnc(N3CCNCC3)nc21 | 270 nM (active) |
| COc1cccc(N2C(=O)CC(N3CCN(S(=O)(=O)c4ccccc4)CC3)C2=O)c1 (stereo not drawn) | inactive |
| O=C(CC(Cc1ccccc1)C(=O)O)NCCc1ccc2c(c1)OCO2 (stereo not drawn) | inactive |
| CCn1c(SCC(=O)Nc2cc(C)ccc2C)nnc1-c1cnccn1 | inactive |
| CCOC(=O)c1ccc(COC(=O)c2cc(=O)[nH]c3ccccc23)o1 | 33 nM (active) |
| COc1cc(-c2nn3c(-c4cccc(C)c4)nnc3s2)cc(OC)c1OC | 1900 nM (active) |
| O=C(Nc1ccc(F)cc1)c1cccnc1N1CCOCC1 | inactive |
| CC(C)(C)c1cc(C(=O)NCc2cccnc2)ccn1 | inactive |
| O=C(Nc1cccc2cccnc12)c1cccc(N2C(=O)CCC2=O)c1 | inactive |
| Cc1c(C)c2cc3c4c(oc3c(C)c2oc1=O)CCCC4 | 30 nM (active) |
| CCn1c(CNC(=O)c2ccc(OC)c(OC)c2)nnc1SCC(=O)Nc1ccccc1 | inactive |
| COc1cccc(CN2C(=O)CCC2(C)C(=O)NC2CCCCCC2)c1 (stereo not drawn) | inactive |
| CC(C)N(C(=O)COC(=O)c1ccccc1C(=O)N1CCN(c2ccc(F)cc2)CC1)C(C)C | inactive |
| COCCCN1C(=O)c2ccc(C(=O)Nc3ccc(OC)cc3OC)cc2C1=O | inactive |
| Cc1cc(N2CCCC2)n2nc(C)c(-c3ccccc3)c2n1 | 660 nM (active) |
| CCCCCC(=O)Nc1ccc2oc(-c3ccncc3)nc2c1 | 23 nM (active) |
| CCN(CC)c1ccc(C(=O)OCC(=O)c2ccco2)cc1 | inactive |
| CCCN(CCC)CCNC(=O)c1cc2c(C)nc3ccccc3c2o1 | 17 nM (active) |
